TDP1 cell noCPT: qHTS for Inhibitors of human tyrosyl-DNA phosphodiesterase 1 (TDP1): qHTS in cells in absence of CPT | DT40 Tdp1-/- hTDP1 cells, no CPT, ATP luminescence, 48 h | Potency, µM (top dose mostly 46.2 µM), for the others: at the highest dose activity change, negative = growth inhibition, usual class: inhibitors | 420,000 compounds, 15% hits; also: potency is read from the fitted curve at half-maximal effect; nearly all actives have a fitted effect of over 55% in size
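Stably hTDP1-transfected Tdp1-null chicken DT40 cells were treated with library compounds minus camptothecin and grown for at least 48 hr at 37 °C, after which cellular ATP was quantified by luminescence.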
IL1B secr inh: blocks inflammasome-driven IL-1 beta release. THP-1 LPS/ATP IL-1B secretion, AlphaLISA, 16 h; hits give low values. activity change, % at 57.5 µM. 360,000 compounds, 4.7% hits. AID 743279; in the data active = activity change below about -50%; inconclusive = mostly about -30% to -49%
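Secreted IL-1B measured by AlphaLISA bead assay after 16 h compound exposure of THP-1 cells; compounds (final up to 57.5 uM) added 1 h before LPS (250 ng/mL) and ATP (1.25 mM) stimulation; lower signal means less secretion.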
HT1080 IDH1KD tx: HT-1080 IDH1 knockdown cell toxicity (counter line) | HT-1080 IDH1 knockdown viability, ATP luminescence, 48 h | 360,000 compounds, 2% hits | Potency, µM (titrated, usually from 46.1 µM), for the others: at the highest dose activity, negative = toxicity, hits mostly cytotoxic;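 also: potency is read from the fitted curve at half-maximal effect; 0% = DMSO wells and -100% = cell-free medium wells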
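IDH1KD HT-1080 cells, 750/well, RPMI + 5% FBS; compound pinned after 2 h settling; 48 h, 37 °C; CellTiter-Glo luminescence; % activity normalised to DMSO and no-cell wells; curves fitted, classed by r2 and efficacy.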
TDP1 cell CPT: DT40-hTDP1 cell growth loss with CPT; chicken DT40 Tdp1-/-;hTDP1 cells + 20 nM CPT, ATP luminescence, 48 h; Potency, µM (series often up to 46.2 µM), without a hit: at the highest dose activity change, negative = growth inhibition, actives largely listed as inhibitors; 420,000 compounds, 12% hits; AID 686979; also: potency is read from the fitted curve at half-maximal effect; nearly all actives have a fitted effect of over 55% in size
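Cell growth measured by CellTiter-Glo luminescence after a minimum 48 h, 37 C compound exposure with 20 nM CPT in Tdp1-knockout DT40 cells stably expressing hTDP1, seeded 400/well; qHTS titration format.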
HT1080-NT tox: kills 2HG-producing HT-1080-NT fibrosarcoma cells. HT-1080-NT fibrosarcoma viability, CellTiter-Glo ATP luminescence, 48 h. Potency, µM (series often up to 46.1 µM), without a hit: at the highest dose activity, negative = less viability, usual class: cytotoxic. 360,000 compounds, 1.6% hits. AID 686970;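 also: NT is the 2HG producing partner of a matched IDH1 knockdown line; potency is read from the fitted curve at half-maximal effect; 0% = DMSO-treated cells and -100% = media-only wells without cells; nearly all actives have a fitted effect of over 55% in size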
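Viability of the 2HG-overproducing fibrosarcoma line after 48 hours of compound exposure at 37 degrees C was determined by luminescence with CellTiter-Glo, and concentration-effect curves were then fitted and categorized.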
Starred values were filed as active, the others as inactive; ? = inconclusive; · = no result shown; [ ] = another dose, or the depositor's remark. The list is not random: actives were taken first. Their share in the collection is about 19%. Unless noted, calls follow the shape of the dose curve; as a rule, active = well fitted curve in the direction sought with a large enough effect; inconclusive = small, poorly fitted or top-dose-only effect, or another doubt; inactive = no such curve, though single readings can be large; an effect the other way counts as inactive or inconclusive. Unless noted, % is scaled to controls: 0 for no effect and ±100 for the full control effect.

SMILES	TDP1 cell noCPT	IL1B secr inh	HT1080 IDH1KD tx	TDP1 cell CPT	HT1080-NT tox
C=CCN1C(=O)N(c2ccccc2)C(=O)C1CC(=O)Nc1ccc(OC)cc1 (stereo unspecified)	7%	-17	2%	13%	-1%
CCn1c(SCC(=O)O)nnc1-c1ccccc1OC	-4%	23	0%	-5%	8%
Cc1c(N=Cc2cc(Br)cc(Br)c2O)cccc1C(=O)O	?	0	?	?	13µM*
Cc1ccc(NC(=O)CN2CCCC2c2cccn2C)c(Br)c1 (stereo unspecified)	15µM*	-14	-14%	?	-11%
COc1ccc(/C=C2\N=C(C)OC2=O)cc1OC	-22%	-9	1%	10µM*	7%
[N-]=[N+]=NC(c1ccccc1)C(NC(=O)c1cc(C(F)(F)F)cc(C(F)(F)F)c1)c1ccccc1 (stereo unspecified)	23µM*	12	?	?	?
CCCO/N=C1/C(=O)N(c2ccccc2)c2ccccc21	23µM*	?	-5%	13µM*	-4%
COc1ccc(CCNCc2c(C(=O)O)c(C)n(Cc3ccccc3C)c2C)c(OC)c1	18µM*	·	·	?	·
Cc1ccc(Cn2c(C3CCCN3c3nc(C)cs3)nc3cc(C(=O)NCCCO)ccc32)cc1 (stereo unspecified)	2%	-3	6%	-15%	-5%
COc1ccc(CNC(=O)Cn2nc([N+](=O)[O-])cc2C)cc1	7%	-13	5%	2%	-1%
CCOc1ccccc1C(=O)OCC(=O)NCC1CCCCC1	-5%	2	0%	5%	0%
CCOc1ccc(NC(=O)c2cn(CC(C)C)c(=O)c3c2c2ccccc2n3C)cc1	8.2µM*	28	-4%	?	8%
c1ccc(CNc2nc(NCc3ccccc3)c3ccccc3n2)cc1	5.2µM*	-100*	7.3µM*	5.8µM*	15µM*
CCN(CC)C(=O)CN1C(=O)/C(=C/c2ccccc2)SC1=S	15µM*	-62*	-2%	18µM*	0%
O=C(COc1cccc(NC(=O)c2cccc([N+](=O)[O-])c2)c1)c1ccc(Br)cc1	?	-72*	?	?	-16%
CC(=O)Oc1ccc(-c2cccc(C(=O)OCC(=O)N(C)c3ccccc3)c2)cc1	23µM*	0	11%	?	3%
CC(C)(C)c1ccc(C(=O)Nc2ccc(CN3CCS(=O)(=O)CC3)cc2)cc1	21µM*	-60*	?	16µM*	-4%
O=C(NCc1cccs1)c1ccc2c(c1)sc1nc(-c3ccccc3)cn12	23µM*	·	·	18µM*	·
COc1ccc(NC(=O)c2cc(-c3cc(C)ccc3O)n[nH]2)cc1Cl	?	-8	43%	-17%	3%
CCN1CCN(c2ccc(S(=O)(=O)N3CCCCC3)cc2NC(=O)c2ccc(F)cc2)CC1	21µM*	-9	-25%	?	-4%
COc1ccccc1/C=C1/C(=O)N(c2cc(C)cc(C)c2)C(c2cccc([N+](=O)[O-])c2)S1(=O)=O (stereo unspecified)	?	-14	-6%	-19%	-9%
O=C(CS(=O)(=O)c1nc(-c2ccc(Cl)cc2)cn1-c1ccccc1)Nc1cccc(Cl)c1	?	·	·	23µM*	·
O=C1CCCC2=C1C1(CCCCC1)N=C(Nc1nc3ccccc3s1)N2	?	27	-3%	18µM*	16%
COc1cccc(N2CCN(c3ccc([N+](=O)[O-])cn3)CC2)c1	1%	0	4%	-6%	6%
O=C(/C=C/c1ccc(Cl)c([N+](=O)[O-])c1)Nc1cccnc1	-25%	-53*	-1%	-25%	-3%
SMILES	TDP1 cell noCPT	IL1B secr inh	HT1080 IDH1KD tx	TDP1 cell CPT	HT1080-NT tox
Cc1ccc(-c2nnn(CC(=O)N(CC(=O)NCCC(C)C)c3ccc(F)cc3)n2)cc1	-4%	·	·	0%	·
COCc1nnc(NC(=O)c2ccc(S(=O)(=O)N(C)c3ccccc3)cc2)o1	?	-2	-27%	16µM*	-8%
Oc1ccccc1C1=NC(c2ccccc2)NC(c2ccccc2)C1 (stereo unspecified)	18µM*	?	0%	?	15%
CC(C(=O)NCc1ccccc1)n1c(-c2ccc3c(c2)CCO3)nc2ccccc21 (stereo unspecified)	?	3	-17%	?	-15%
CC(C)(C)C(=O)Nc1ccc(S(=O)(=O)NC2=NCCCCC2)cc1	-27%	6	3%	?	-5%[9.24 µM]
CC(=O)Nc1ccccc1-c1ccccc1[N+](=O)[O-]	-10%	-3	-2%	7%	4%
CSCC(C)N1CCC(CCC(=O)NC2CC2)CC1 (stereo unspecified)	-5%	-4	9%	0%	11%
Cc1ccc(C)c(Nc2nnc(-c3ccc(C)c(S(=O)(=O)N4CCN(C)CC4)c3)c3ccccc23)c1	23µM*	·	·	?	·
CCC[C@@H]1C[C@@]1(CCC)[C@@H](NP(=O)(c1ccccc1)c1ccccc1)c1ccc(C(=O)OC)cc1	16µM*	-3	-5%	?	-3%
Cc1ccc(-n2ncc3c(Nc4ccc5c(c4)OCCO5)ncnc32)cc1C	18µM*	·	·	21µM*	·
NC(=O)c1ccccc1NC(=O)/C=C/c1cccc(Cl)c1	-13%	?	0%	-23%	-1%
Cn1ncc2c(Nc3ccc(Cl)c(Cl)c3)ncnc21	?	35	2%	?	0%
COC(=O)N/N=C/c1ccc(-c2ccc(Cl)cc2Cl)o1	-9%	2	-10%	3%	-1%
CCCCOc1ccc(Br)cc1/C(C)=N/NC1=NCCN1	4.1µM*	-113*	6.5µM*	4.6µM*	8.2µM*
O=C1C(Cl)=C(Nc2ccc3cn[nH]c3c2)C(=O)c2ccccc21	2.1µM*	-99*	2.6µM*	1.6µM*	?
COc1ccc(C(=O)c2ccccc2)c(OCC(=O)N(C)C)c1	-10%	-22	-8%	-6%	-4%
Cc1ccc(-c2csc(N(CCCN3CCOCC3)C(=O)c3ccco3)n2)cc1	21µM*	-53*	?	?	?
CC(C)(C)C(=O)Nc1ccccc1C(=O)NCc1cccnc1	-14%	22	-4%	0%	2%
C=C1C[C@H](O)[C@@H]2[C@H](OC(=O)[C@H]2C)[C@H]2[C@H](C)[C@@H](O)C[C@@H]12	-1%	0	18%	-1%	13%
Brc1ccc(-c2ccc(/C=N/Nc3nncc(-c4ccccc4)n3)o2)cc1	18µM*	-3	14%	?	4%
COc1ccccc1C1CN=NC12CCCc1ccccc1C2=O (stereo unspecified)	?	-23	-15%	?	-22%
Cc1ccc(NC(=O)Cn2c(=O)n(Cc3nc(C)no3)c(=O)c3cc4c(cc32)OCO4)cc1	-25%	·	·	-20%	·

Assay outcomes (PubChem)
